# Shown are actives, neighbours in structure and some others; about 5.3% of the full set was active somewhere.
# FBPA coupling cs: qHTS Assay for Inhibitors of Fructose-1,6-bisphosphate Aldolase from Giardia Lamblia: Coupling assay counterscreen. AID 2472, 2010. activity change, negative = inhibition, % at 58.2 µM, hits read low. 290,000 compounds, 0.67% hits. coupling enzyme system counterscreen, AmpLite Red fluorescence; in the data active = activity change below about -30%
#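 Final compound at 57.5 uM, incubated 10 min at RT with coupling enzyme reagent (glyceraldehyde-3-phosphate), then 20 min with substrate and AmpLite Red detection. Fluorescence read at 525/598 nm; tests interference with the coupling assay, not aldolase inhibition.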
# Tau fluor counter: Counterscreen qHTS for Inhibitors of Tau Fibril Formation, Fluorescence Polarization | tau K18 P301L Alexa594 fluorescence, heparin fibrillization | Potency, µM (doses to about 57.7 µM), inactives show at the top dose activity change, negative = decrease | 280,000 compounds, 0.93% hits | AID 1463, 2008; note: potency is the fitted concentration of half-maximal effect; nearly all actives have a fitted effect of over 55% in size
#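 Human tau K18 P301L (15 uM unlabeled, 0.24 uM Alexa 594-labeled) in 100 mM sodium acetate pH 7 with 20 uM heparin, 6 hr at 37 C. ThT 30 uM added, 1 hr ambient; Alexa 594 FP and total fluorescence read at 555/632 nm.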
# Tau FP inhib: qHTS for Inhibitors of Tau Fibril Formation, Fluorescence Polarization. K18 P301L tau heparin fibrillization, Alexa594 FP, 6 h. Potency, µM (doses to about 57.7 µM), for inactives: top-dose activity, negative = inhibition, most hits filed as inhibitors. 280,000 compounds, 0.39% hits. AID 1468, 2008; note: potency is the fitted concentration of half-maximal effect; nearly all actives have a fitted effect of over 55% in size
# Target sequence (P10636 561-689 P618L limits assumed): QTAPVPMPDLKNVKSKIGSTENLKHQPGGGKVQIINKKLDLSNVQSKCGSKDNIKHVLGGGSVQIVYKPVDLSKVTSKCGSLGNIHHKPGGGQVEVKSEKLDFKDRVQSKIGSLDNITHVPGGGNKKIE
#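 K18 P301L tau (15 uM unlabeled/0.24 uM Alexa 594-labeled, final) + compound + heparin 20 uM final; 100 mM NaOAc pH 7; 6 hr 37 C; ThT 30 uM final added, 1 hr RT; FP ex 555/em 632 nm.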
# Tau ThT inhib: qHTS for Inhibitors of Tau Fibril Formation, Thioflavin T Binding. recombinant tau K18 P301L, heparin-induced fibrillization, ThT fluorescence. AID 1460, 2008. 270,000 compounds, 2.1% hits. Potency, µM (top dose mostly 57.4 µM), without a hit: at the top dose activity, negative = inhibition, hits mostly inhibitors; note: potency is the fitted concentration of half-maximal effect; nearly all actives have a fitted effect of over 55% in size
#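 ThT emission at 510 nm, taken 1 hr after adding 30 uM dye, quantifies aggregates formed when 20 uM heparin acts on human tau K18 P301L for 6 hr at 37 C.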
# Sfp inh: qHTS Assay for Inhibitors of Bacillus subtilis Sfp phosphopantetheinyl transferase (PPTase) | 4'-phosphopantetheinyl transferase ffp (Bacillus subtilis), Q9F4F7 | Biochemical Sfp PPTase activity, qHTS | Potency, µM, for the others: largest response in the series, negative = inhibition, usual class: inhibitors | 310,000 compounds, 3.5% hits | AID 1490, 2009;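 note: the enzyme is Sfp with the accession as filed and its product quenches rhodamine fluorescence; potency is the fitted concentration of half-maximal effect; 0% = enzyme reaction without inhibitor and -100% = no enzyme wells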
#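 Compounds were incubated with enzyme (final 15 nM) for 15 min at room temperature before substrate addition started the reaction. Fluorescence at 525 nm excitation, 598 nm emission was recorded immediately and after 30 minutes.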
# JMJD2E inh: qHTS Assay for Inhibitors of Human Jumonji Domain Containing 2E (JMJD2E); Potency, µM (top dose mostly 57.1 µM), inactives show at the highest dose activity change, negative = inhibition, hits mostly inhibitors; 230,000 compounds, 1.6% hits; JMJD2E catalytic domain, FDH-coupled NADH fluorescence (FDH is formaldehyde dehydrogenase); Lysine-specific demethylase 4E (Homo sapiens), B2RXH2; active = well fitted inhibition curve with a large enough effect, not every such curve was filed as active; inconclusive = small, poorly fitted or top-dose-only effect, or another doubt; inactive = no such curve, though single readings can be large or run the other way;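 note: potency is the fitted concentration of half-maximal effect; 0% = wells with enzyme and -100% = buffer wells without enzyme; nearly all actives have a fitted effect of over 50% in size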
# Target sequence (B2RXH2 1-337 limits assumed): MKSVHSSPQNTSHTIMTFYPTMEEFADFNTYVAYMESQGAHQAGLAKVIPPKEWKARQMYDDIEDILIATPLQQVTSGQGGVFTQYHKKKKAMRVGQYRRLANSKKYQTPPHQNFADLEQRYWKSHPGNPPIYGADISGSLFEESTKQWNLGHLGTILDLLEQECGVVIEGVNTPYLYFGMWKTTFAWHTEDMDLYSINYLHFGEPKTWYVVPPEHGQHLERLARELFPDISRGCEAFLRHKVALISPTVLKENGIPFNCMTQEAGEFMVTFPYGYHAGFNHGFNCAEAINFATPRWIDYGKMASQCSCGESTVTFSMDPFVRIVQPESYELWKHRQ
# Starred values were filed as active, the others as inactive; ? = inconclusive; . = not tested or not shown; [ ] = remark or other dose. Unless noted, calls come from the whole dose curve; as a rule, active = well fitted curve in the direction sought with a large enough effect; inconclusive = small, poorly fitted or top-dose-only effect, or another doubt; inactive = no such curve, though single readings can be large; an effect the other way counts as inactive or inconclusive. Unless noted, % is set by controls: 0 for no effect and ±100 for the full control effect.
SMILES,FBPA coupling cs,Tau fluor counter,Tau FP inhib,Tau ThT inhib,Sfp inh,JMJD2E inh
CN1CCN(c2ccc(N)cc2)CC1,-10,?,?,25µM*,9%,?
CCOc1ccc(N2C(=O)NC(=O)/C(=C\c3ccccc3[N+](=O)[O-])C2=O)cc1,8,-16%,-7%,?,45µM*,-28%
NS(=O)(=O)c1ccc(-c2ccc(C=C3C(=O)NC(=O)NC3=O)o2)cc1,-1,.,.,.,14µM*,.
CCOc1cccc(=NC2CCCCC2)c2c(C)n(C)c(C)c12,-7,-4%,0%,13µM*,-6%,8%
COc1cccc(-n2c(CNC(=O)OC(C)(C)C)n[nH]c2=S)c1,0,5%,0%,7%,50µM*,0%
CC[C@]1(O)CC(O[C@@H]2CC(N(C)C)C(O)C(C)O2)c2c(cc3c(c2O)C(=O)c2c(O)cccc2C3=O)C1C(=O)OC (stereo not given in full),-25,?,4%,8.9µM*,-4%,-21%
Brc1c(NC2=NCCN2)ccc2nccnc12,-21,-12%,?,?,-8%,20µM*
CN(C)c1ccc(CNC(=O)Cn2c(=O)oc3cc(S(=O)(=O)N4CCCCCC4)ccc32)cc1,.,?,10%,-3%,.,.
CCCCC/C=C\C/C=C\C/C=C\C/C=C\CCCC(=O)NC1CC1,0,-8%,1%,?,-10%,.
CCOC(=O)N(c1ccccc1)P1(=S)OCCO1,-1,-8%,-12%,?,40µM*,3%
CCCCn1c(NS(=O)(=O)c2ccccc2)c(C(=O)OCC)c2nc3ccccc3nc21,0,-16%,-4%,-12%,9%,?
Cc1cc(C=C2C(=O)NC(=S)NC2=O)c(C)n1-c1ccc2c(c1)OCO2,-1,?,-8%,14µM*,45µM*,7%
CC1=CC(=O)NP(=O)(Oc2ccc3ccccc3c2)N1 (stereo not given),4,-2%,0%,-4%,7.9µM*,-9%
CCCCCCCCCCCC[N+](C)(C)CCOc1ccccc1,.,.,.,.,50µM*,.
COC(=O)C(O)C(O)(CCC(C)C)C(=O)OC1C(OC)=CC23CCCN2CCc2cc4c(cc2C13)OCO4 (stereo not given),1,-8%,-8%,-6%,11%,.
Cc1ccc(-c2nnc(Nc3ccc(Br)cc3)c3ccccc23)cc1S(=O)(=O)NCc1nc2ccccc2[nH]1,.,?,?,11%,.,.
O=C1NC(=O)N(Cc2ccc(F)cc2)C(=O)/C1=C\C=C\c1ccco1,1,.,.,.,?,-3%
CN(C)c1ccc(C=C2C(=O)NC(=O)NC2=O)cc1[N+](=O)[O-],2,-19%,-11%,?,25µM*,2%
O=c1[nH]c(O)c(N=Nc2ccc(S(=O)(=O)N3CCOCC3)cc2)c(=O)[nH]1,0,-14%,-4%,?,10%,0%
O=C1Nc2ccccc2/C1=C/c1cnc[nH]1,-4,0%,6%,?,14%,2%
CCNN,-5,.,.,.,?,.
CN(CCOc1ccc(C=C2C(=O)NC(=O)NC2=O)cc1)c1ccccn1,4,-3%,-2%,?,79µM*,?
C=CCc1cc(C=C2C(=O)N(C)C(=O)N(C)C2=O)cc(OCC)c1OCc1ccccc1,1,-14%,?,25µM*,32µM*,-20%
O=[N+]([O-])c1ccc(N2CCCNCC2)c2ncccc12,-7,-4%,1%,?,-4%,3%
CO/C1=C\C(C)=C\[C@@H](C)[C@@H](O)[C@@H](C)C/C(C)=C/C=C/[C@H](OC)[C@@H]([C@@H](C)[C@@H](O)[C@H](C)[C@@]2(O)C[C@@H](O)[C@H](C)C(C(C)C)O2)OC1=O (stereo not given in full),-10,.,.,.,-5%,.
SMILES,FBPA coupling cs,Tau fluor counter,Tau FP inhib,Tau ThT inhib,Sfp inh,JMJD2E inh
C[C@H](NC(=O)[C@@H](N)Cc1ccc(O)cc1)C(=O)NCC(=O)N(C)[C@@H](Cc1ccccc1)C(=O)N[C@H](CO)CCS(C)=O (stereo not given in full),.,2%,-4%,5%,-2%,.
CC[C@@]1(O)CC(O)c2c(cc3c(c2O)C(=O)c2c(O)ccc(O)c2C3=O)C1C(=O)OC (stereo not given in full),-16,-27%,-14%,7.9µM*,14%,13µM*
O=C1OC(c2cc(I)c(O)c(I)c2)(c2cc(I)c(O)c(I)c2)c2ccccc21,3,7.1µM*[quencher],?,13µM*,40µM*,.
CN1C(=O)NC(=O)/C(=C/c2ccc([N+](=O)[O-])o2)C1=O,-10,-29%,?,13µM*,18µM*,?
Cc1cccc(CN2CCN(Cc3ccc(Cl)cc3)CC2)c1,-12,-5%,4%,-12%,?,16µM*
COc1cc2c(cc1OC)[C@@H]1C(=O)c3ccc(OC)c(CC=C(C)C)c3OC1CO2 (stereo not given in full),-11,-29%,-8%,-27%,?,18µM*
C=C(C)[C@@]12OC3(c4ccccc4)O[C@@H]1[C@@H]1[C@@H]4O[C@]4(CO)[C@@H](O)[C@]4(O)C(=O)C(C)=C[C@H]4[C@@]1(O3)[C@H](C)[C@H]2OC(=O)/C=C/C=C/c1ccccc1,-7,.,.,.,0%,.
c1cncc(CNc2cc(-c3ccc4c(c3)OCO4)ncn2)c1,5,-21%,-1%,-16%,?,?
CCN(CC)CCCCN1c2ccccc2Oc2ccc(Cl)cc21,7,.,.,.,-20%,.
Cc1c(N=Cc2c(O)n(Cc3ccccc3)c(=O)[nH]c2=O)c(=O)n(-c2ccccc2)n1C,2,5%,-3%,2%,8%,3%
O=[N+]([O-])c1ccc(-c2[se]c3ccccc3c2I)cc1,3,-28%[81.3 µM],0%[81.3 µM],?,-21%,.
CC(O)CN(CCN(CC(C)O)CC(C)O)CC(C)O (stereo not given),.,.,.,.,79µM*,.
CN1CCN(Cc2nc3ccccc3n2C)CC1,0,-3%,-2%,-10%,8%,-7%
O=C1NC(=O)C(=Cc2ccc(SC3CCCCC3)o2)C(=O)N1,0,-4%,-4%,?,28µM*,?

# Compound activity (PubChem)
